Screening results deposited in PubChem BioAssay by several laboratories.
DAX1 inh-1: inhibits human nuclear receptor DAX1 | HEK293 Gal4-DAX1 luciferase reporter, luminescence | AID 504766 | inhibition, % at 6.75 µM | 340,000 compounds, 0.99% hits;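 active = inhibition above the mean over all tested compounds plus 3 SD, cut at about 4.2% in these data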;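 also: 0% = DAX1-transfected cells with DMSO and 100% = empty-vector control cells with DMSO; inhibition shows as a rise in luminescence from relieved DAX1 repression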
Target sequence (P51843 207-470 limits assumed): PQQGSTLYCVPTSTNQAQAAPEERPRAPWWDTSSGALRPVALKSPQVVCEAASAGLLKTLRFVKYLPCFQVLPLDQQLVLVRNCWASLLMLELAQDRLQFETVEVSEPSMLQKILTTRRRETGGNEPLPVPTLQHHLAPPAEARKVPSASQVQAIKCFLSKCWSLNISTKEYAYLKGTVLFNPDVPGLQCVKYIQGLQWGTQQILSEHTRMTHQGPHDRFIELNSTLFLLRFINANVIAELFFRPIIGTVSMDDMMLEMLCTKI
hgDAF-12 ag: hgDAF-12 agonism, primary luciferase screen | HEK293 GAL4-hgDAF12 UAS-luciferase reporter, agonist luminescence; normalized to butyrate control | activation, % at 6.8 µM | 370,000 compounds, 1.8% hits | AID 687014;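 active = activation above a cutoff set at the mean of all screened compounds plus 3 SD, cut at about 10% in these data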;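 also: 0% = DMSO wells and 100% = sodium butyrate wells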
ssDAF12 agonist: activates DAF-12 receptor from parasite S. stercoralis; activation, % at 6.8 µM; 370,000 compounds, 1% hits; AID 652126; HEK293 ssDAF-12/GRIP1 lit1-tk-luc reporter, luminescence; % of 3 µM dafachronic acid response;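 active = activation above the mean over all tested compounds plus 3 SD, cut at about 0.9% in these data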;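 also: 0% = DMSO-only wells and 100% = 3 µM delta7-dafachronic acid wells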
PolyA inhibitor: yeast polyadenylation inhibition; 300,000 compounds, 0.02% hits; S. cerevisiae SKY197-pL101 polyadenylation reporter, beta-gal luminescence; efflux-impaired pdr1/pdr3 knockout yeast; score 100 = 6 SD above DMSO; activity score, % at 12 µM; AID 1875;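 active = lowest replicate activity score at least 50, where 100 means six control SD above control mean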;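 also: yeast exposed to compound for 9 h at 30 °C; higher score means more reporter readthrough which indicates perturbed polyadenylation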
hcDAF-12 act: H. contortus DAF-12 activation, primary screen; HEK293 hcDAF-12 lit1-tk-luc reporter, luminescence; 0% DMSO, 100% Δ7-dafachronic acid; 370,000 compounds, 1.4% hits; AID 652067; activation, % at 6.8 µM;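 active = activation above the mean of all tested compounds plus 3 SD, cut at about 5.5% in these data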;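 also: 100% = response to 3 µM Δ7-dafachronic acid high control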
DAX1 inh-2: inhibitors of DAX1 repression of SF-1 activated StAR promoter | HEK293T StAR-luciferase reporter, SF-1/DAX-1 repression relief | AID 652010 | inhibition, % at 6.8 µM | 370,000 compounds, 1.1% hits;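 active = inhibition above the mean over all tested compounds plus 3 SD, cut at about 3.6% in these data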;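 also: 0% = DAX-1 cells with DMSO and 100% = cells lacking DAX-1 with DMSO; higher inhibition means more luminescence from relief of DAX-1 repression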
* marks the source's active call; other numbers are inactive results; nt = not tested or not shown. Hits are enriched below; roughly 4.1% of the tested compounds scored in any of these assays.

SMILES	DAX1 inh-1	hgDAF-12 ag	ssDAF12 agonist	PolyA inhibitor	hcDAF-12 act	DAX1 inh-2
O=C(Nn1c(-c2ccc(Br)cc2)nc2ccccc2c1=O)c1ccncc1	-1	13*	0	9	5	1
Cc1ccc(/C=N/Nc2ccccn2)s1	1	11*	0	5	1	0
CCCCN(CC)CCNC(=O)c1cc2c(=O)n(C)c3ccccc3c2s1	1	6	0	3	1	3
Cn1c(NC(=O)c2ccco2)c(-c2ccccc2)c(=O)c2ccccc21	4.2*	0	0	5	1	0
Cc1nn2c(-c3ccccc3)nnc2c2ccccc12	1	2	0	nt	4	1
Cc1ccc(S(=O)(=O)SCCCSS(=O)(=O)c2ccc(C)cc2)cc1	-1	-2	-1	nt	-1	-1
CCOC(=O)NC1(NC(C)C)Oc2ccccc2O1	1	-1	-1	13	2	1
CCCCNC(=O)C1CCCN1C(=O)Nc1cccc(C)c1 (stereo not given)	nt	1	-1	nt	2	1
NC(=O)c1cc[n+](Cc2ccc([N+](=O)[O-])cc2)cc1	3	-1	0	3	-2	0
Cn1c(=O)[nH]c(=O)c2c1nc(NCc1ccco1)n2CCCc1ccccc1	4.5*	1	-1	2	0	0
Clc1ccc2nc(-c3ccco3)c(Cc3ccsc3)n2c1	nt	1	0	nt	2	0
O=c1c2ccccc2ncn1-c1ccc([N+](=O)[O-])cc1Cl	5.0*	-2	-1	-10	-3	0
COC(=O)[C@]12CCCCC=C1N(Cc1ccc(OC)cc1)C(=O)[C@@H]2CC(=O)NCc1ccc(OC)c(OC)c1	nt	-1	0	nt	-4	-1
Cc1ccc(NC(=O)CNC(=O)COc2ccccc2)nc1	0	0	-1	21	0	2
Cc1cccn2c(=O)c3cc(C(=O)N4CCCC(C)C4)sc3nc12 (stereo not given)	0	3	1.2*	-15	4	1
CC(C)OC(=O)c1ccc(NC(=O)c2ccccc2)cc1	0	5	-1	-14	-1	2
C=CCN1[C@H](Cc2ccccc2)COc2cc(N3CCSCC3)ccc2S1(=O)=O	nt	3	-2	nt	-2	-2
CNNC(=O)C(=O)NNS(=O)(=O)c1ccccc1	5.8*	0	0	4	3	1
O=C(NCc1ccco1)O[C@@H]1CC[C@@]23CCCN2C(=O)CCC[C@H]3C1	nt	0	-1	nt	-1	nt
CCOC(=O)N1CCC(N2CC34C=CC(O3)C(C(=O)Nc3ccc(C)cc3)C4C2=O)CC1 (stereo not given)	4.5*	0	-1	-30	1	1
CSCC[C@H](NC(=O)OC(C)(C)C)C(=O)N1CCC(C(=O)N[C@@H](C)C(=O)NCc2ccc(F)cc2)CC1	2	-1	-1	20	1	2
COc1ccc(C2=NN(C(=O)CSc3cn(C)c4ccccc34)C(c3ccc(OC)cc3)C2)cc1 (stereo not given)	0	4	-1	1	1	-1
O=C(C[n+]1cc(-c2ccc(Cl)cc2)n2c1CCC2)Nc1nc(-c2ccccc2)cs1	4.8*	5	0	-4	0	0
CCc1ccc(Nc2ncnc3nc[nH]c23)cc1	5.3*	12*	0	1	4	3
Cc1ccccc1C(=O)NC1CCCCN(Cc2cccc(F)c2)C1=O (stereo not given)	nt	-1	-1	nt	2	0
SMILES	DAX1 inh-1	hgDAF-12 ag	ssDAF12 agonist	PolyA inhibitor	hcDAF-12 act	DAX1 inh-2
CCOC(=O)[C@H](CCc1ccccc1)N[C@@H](C)C(=O)N1Cc2cc(OC)c(OC)cc2C[C@H]1C(=O)O	nt	2	-1	nt	-1	-1
Cc1cc(S(=O)(=O)Nc2ccc(C(=O)NCCN3CCOCC3)cc2)ccc1F	0	-1	0	nt	-1	-2
CCCCn1c(O)c2n(c1=O)Cc1ccccc1N=C2c1ccc(OC)cc1	nt	4	0	nt	5.6*	-1
COC(=O)CNC(=O)c1ccccc1	3	2	-1	9	-1	-1
CC(NC(=O)C(=O)N/N=C\c1cccc([N+](=O)[O-])c1)c1ccccc1 (stereo not given)	5.0*	0	-1	-8	0	0
COc1cc(C)ccc1OCc1cc(C(=O)N2CCC(c3ccc(F)cc3)C2)no1 (stereo not given)	3	13*	1	11	5	1
c1ccc(-c2nccc3ccccc23)cc1	-3	0	-1	-3	0	0
CCOC(=O)c1ccc(NC(=O)c2cc3ccccc3o2)cc1	0	9	-1	-5	-1	0
CN(C)/N=C/C=C1\CCC/C(=C/c2cccs2)C1=O	4.4*	12*	0	-7	1	1
CN(c1ccc(OCC(=O)NCCc2ccccc2)cc1)S(=O)(=O)c1ccc(Cl)cc1	0	3	0	0	3	4.2*
O=S(=O)(c1ccc(Cl)nc1)N1CCN(Cc2ccc3c(c2)OCO3)CC1	2	11*	-1	5	-2	0
COc1ccc(/C=C/CN2CCC(C(=O)NC(c3ccc(F)cc3)c3ccc4ccccc4n3)CC2)cc1 (stereo not given)	nt	3	-2	nt	-1	0
CC(=O)NC(C)C12CC3CC(CC(CC(=O)O)(C3)C1)C2 (stereo not given)	4.4*	1	-1	28	-1	0
Cc1ccsc1C(=O)Nc1cc(Cl)ccc1-n1cncn1	1	-1	-1	nt	3	-2
CCOc1ccc(-c2cc(C(C)=O)c3n(c2=O)CCC3)cc1	nt	-4	-1	nt	-1	-1
c1ccc2oc(-c3[nH]ncc3CN3CCSCC3)cc2c1	3	-2	-2	2	-1	0
CC1(C)CC(=O)C(N=Nc2cccc([N+](=O)[O-])c2)=C(O)C1	6.1*	0	0	0	1	0
O=CN1CCN(C(=O)C2CCN(c3ncnc4c3sc3cccc(F)c34)CC2)CC1	nt	2	-1	nt	-1	-2
Cc1cc(NC(=O)c2cccs2)ncc1NC(=O)C(C)(C)C	2	10	1.1*	26	3	3
CC(C)(C)S(=O)(=O)N1C[C@@H]2CC(=O)C(CCO)=C2[C@H]1CCO	nt	1	0	nt	0	-2
CCOC(=O)C1CCN(C(=O)c2cc3c(=O)n4cccc(C)c4nc3s2)CC1	-1	1	0	20	6.5*	0
Cc1ccc(CNC(=O)C(OC(=O)c2cccs2)C(C)C)cc1 (stereo not given)	4.6*	1	-1	5	-1	0
CC(=O)N1CCOc2cc(S(=O)(=O)NCc3ccc(F)cc3)c(C)cc21	5.6*	0	-1	4	-2	0
C/C(=N\NC(=O)c1ccccc1F)c1ccc2c(c1)Nc1ccccc1S2	0	11*	-1	-25	0	1
CC(=O)NC(c1ccccc1)c1nc2ccccc2[nH]1 (stereo not given)	-1	0	-1	8	-1	0
Clc1ccc2nc(CSc3nc4ccccc4o3)cn2c1	1	8	0	-1	6	3
